Data reported in ChEMBL document CHEMBL1961873, “Compounds: GSK PKIS; Assays: Nanosyn kinase panel” (2012).

Columns and labels:
[1] = target: Protein kinase C gamma type (Homo sapiens) (UniProt P05129); conditions: at 1 µM;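 also: each value is an averaged percent inhibition of the enzyme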
[2] = target: T1, Protein kinase C iota type (Homo sapiens) (UniProt P41743); conditions: at 0.1 µM
T1 sequence (whole entry): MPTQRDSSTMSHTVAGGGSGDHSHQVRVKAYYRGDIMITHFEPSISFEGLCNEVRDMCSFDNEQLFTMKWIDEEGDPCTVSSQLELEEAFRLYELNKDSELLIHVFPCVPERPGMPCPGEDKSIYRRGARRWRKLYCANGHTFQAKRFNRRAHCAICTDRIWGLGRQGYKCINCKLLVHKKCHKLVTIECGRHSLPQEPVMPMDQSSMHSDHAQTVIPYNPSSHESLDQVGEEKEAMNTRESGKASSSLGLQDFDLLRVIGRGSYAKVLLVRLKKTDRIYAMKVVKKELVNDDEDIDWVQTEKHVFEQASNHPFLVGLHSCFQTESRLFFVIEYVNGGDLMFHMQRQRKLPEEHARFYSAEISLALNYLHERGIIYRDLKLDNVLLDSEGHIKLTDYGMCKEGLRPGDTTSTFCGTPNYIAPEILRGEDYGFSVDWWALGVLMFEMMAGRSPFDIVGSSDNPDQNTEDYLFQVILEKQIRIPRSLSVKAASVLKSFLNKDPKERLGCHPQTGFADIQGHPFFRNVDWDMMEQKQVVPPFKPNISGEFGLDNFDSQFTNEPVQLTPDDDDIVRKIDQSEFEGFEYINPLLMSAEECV

[3] = target: T1, Protein kinase C iota type (Homo sapiens); conditions: at 1 µM
[4] = target: Protein kinase C theta type (Homo sapiens) (UniProt Q04759); conditions: at 0.1 µM
[5] = target: Protein kinase C theta type (Homo sapiens) (UniProt Q04759); conditions: at 1 µM
[6] = target: Protein kinase C beta type (Homo sapiens) (UniProt P05771); conditions: at 0.1 µM
[7] = target: Protein kinase C beta type (Homo sapiens) (UniProt P05771); conditions: at 1 µM
[8] = target: T2, Serine/threonine-protein kinase D1 (Homo sapiens) (UniProt Q15139); conditions: at 0.1 µM
T2 sequence (whole entry): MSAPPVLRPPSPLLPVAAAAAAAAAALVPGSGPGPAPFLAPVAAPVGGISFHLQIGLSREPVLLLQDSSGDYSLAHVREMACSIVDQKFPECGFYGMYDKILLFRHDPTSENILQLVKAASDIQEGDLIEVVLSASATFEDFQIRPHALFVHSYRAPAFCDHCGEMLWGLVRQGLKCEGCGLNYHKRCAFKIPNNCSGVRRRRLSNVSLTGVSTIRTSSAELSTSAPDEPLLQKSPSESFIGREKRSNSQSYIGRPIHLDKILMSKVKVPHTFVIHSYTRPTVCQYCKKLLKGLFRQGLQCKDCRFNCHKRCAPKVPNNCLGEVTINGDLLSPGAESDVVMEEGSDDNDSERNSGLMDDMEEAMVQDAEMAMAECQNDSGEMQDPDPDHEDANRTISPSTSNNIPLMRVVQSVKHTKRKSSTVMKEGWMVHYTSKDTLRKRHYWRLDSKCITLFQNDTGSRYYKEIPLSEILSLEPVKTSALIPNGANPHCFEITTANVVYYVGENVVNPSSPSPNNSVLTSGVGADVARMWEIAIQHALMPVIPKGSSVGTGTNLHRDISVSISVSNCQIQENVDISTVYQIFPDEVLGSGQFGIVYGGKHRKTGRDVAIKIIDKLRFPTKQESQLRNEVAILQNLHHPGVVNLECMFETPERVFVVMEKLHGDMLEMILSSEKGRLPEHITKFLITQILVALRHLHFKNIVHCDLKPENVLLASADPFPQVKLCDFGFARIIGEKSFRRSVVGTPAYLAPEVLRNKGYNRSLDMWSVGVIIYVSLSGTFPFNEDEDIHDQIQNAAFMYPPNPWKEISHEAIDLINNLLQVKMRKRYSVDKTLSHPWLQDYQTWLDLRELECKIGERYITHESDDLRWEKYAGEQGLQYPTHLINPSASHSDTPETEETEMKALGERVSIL

[9] = target: T2, Serine/threonine-protein kinase D1 (Homo sapiens); conditions: at 1 µM
[10] = target: T3, Serine/threonine-protein kinase D2 (Homo sapiens) (UniProt Q9BZL6); conditions: at 0.1 µM
T3 sequence (whole entry): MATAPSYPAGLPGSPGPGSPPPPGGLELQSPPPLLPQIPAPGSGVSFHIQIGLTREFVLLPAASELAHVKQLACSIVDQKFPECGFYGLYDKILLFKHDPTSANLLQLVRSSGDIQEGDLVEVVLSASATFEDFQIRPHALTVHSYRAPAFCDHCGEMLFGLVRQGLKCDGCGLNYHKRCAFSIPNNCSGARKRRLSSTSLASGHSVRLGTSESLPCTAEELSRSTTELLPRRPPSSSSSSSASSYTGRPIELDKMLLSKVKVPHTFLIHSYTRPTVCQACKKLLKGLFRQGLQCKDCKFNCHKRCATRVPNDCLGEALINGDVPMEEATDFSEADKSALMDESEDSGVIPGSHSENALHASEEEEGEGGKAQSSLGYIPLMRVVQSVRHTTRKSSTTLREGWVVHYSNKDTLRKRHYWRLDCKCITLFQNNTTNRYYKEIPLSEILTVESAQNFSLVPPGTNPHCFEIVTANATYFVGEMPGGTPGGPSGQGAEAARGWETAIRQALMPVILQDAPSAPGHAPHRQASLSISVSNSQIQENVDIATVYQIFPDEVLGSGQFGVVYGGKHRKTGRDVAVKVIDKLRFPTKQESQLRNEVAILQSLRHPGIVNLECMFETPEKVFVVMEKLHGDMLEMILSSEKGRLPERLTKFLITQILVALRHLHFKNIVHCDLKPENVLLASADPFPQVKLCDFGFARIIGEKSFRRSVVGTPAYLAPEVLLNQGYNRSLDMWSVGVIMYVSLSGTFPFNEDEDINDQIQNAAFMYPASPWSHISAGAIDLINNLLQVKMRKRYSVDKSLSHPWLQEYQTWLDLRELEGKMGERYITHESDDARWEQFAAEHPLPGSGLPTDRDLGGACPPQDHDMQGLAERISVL

[11] = target: T3, Serine/threonine-protein kinase D2 (Homo sapiens); conditions: at 1 µM
[12] = target: T4, Serine/threonine-protein kinase D3 (Homo sapiens) (UniProt O94806); conditions: at 0.1 µM
T4 sequence (whole entry): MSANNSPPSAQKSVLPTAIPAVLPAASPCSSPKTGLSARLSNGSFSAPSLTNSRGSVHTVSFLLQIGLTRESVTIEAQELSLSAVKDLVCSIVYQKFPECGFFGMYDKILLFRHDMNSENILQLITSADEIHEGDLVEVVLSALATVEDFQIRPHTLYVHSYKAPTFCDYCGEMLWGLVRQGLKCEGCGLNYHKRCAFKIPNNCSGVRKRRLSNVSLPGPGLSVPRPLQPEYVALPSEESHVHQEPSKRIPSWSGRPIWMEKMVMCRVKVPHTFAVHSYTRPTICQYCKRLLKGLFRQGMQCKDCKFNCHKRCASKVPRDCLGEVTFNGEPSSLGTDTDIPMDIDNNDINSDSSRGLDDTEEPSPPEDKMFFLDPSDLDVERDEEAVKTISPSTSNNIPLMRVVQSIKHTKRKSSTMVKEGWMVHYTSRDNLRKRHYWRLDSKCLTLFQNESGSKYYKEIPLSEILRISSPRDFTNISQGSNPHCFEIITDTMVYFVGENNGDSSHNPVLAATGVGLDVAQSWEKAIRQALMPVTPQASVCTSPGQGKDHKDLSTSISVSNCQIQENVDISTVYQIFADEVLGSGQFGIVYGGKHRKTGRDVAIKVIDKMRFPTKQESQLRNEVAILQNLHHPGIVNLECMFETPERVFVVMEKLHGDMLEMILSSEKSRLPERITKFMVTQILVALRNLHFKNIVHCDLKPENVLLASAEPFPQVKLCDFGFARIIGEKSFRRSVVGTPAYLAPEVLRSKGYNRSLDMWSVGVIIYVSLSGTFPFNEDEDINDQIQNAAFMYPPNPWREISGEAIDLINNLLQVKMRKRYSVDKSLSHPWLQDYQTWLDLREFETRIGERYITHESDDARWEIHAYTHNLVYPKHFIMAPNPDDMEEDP

[13] = target: T4, Serine/threonine-protein kinase D3 (Homo sapiens); conditions: at 1 µM
[14] = target: T5, cGMP-dependent protein kinase 1 (Homo sapiens) (UniProt Q13976); conditions: at 0.1 µM
T5 sequence (whole entry): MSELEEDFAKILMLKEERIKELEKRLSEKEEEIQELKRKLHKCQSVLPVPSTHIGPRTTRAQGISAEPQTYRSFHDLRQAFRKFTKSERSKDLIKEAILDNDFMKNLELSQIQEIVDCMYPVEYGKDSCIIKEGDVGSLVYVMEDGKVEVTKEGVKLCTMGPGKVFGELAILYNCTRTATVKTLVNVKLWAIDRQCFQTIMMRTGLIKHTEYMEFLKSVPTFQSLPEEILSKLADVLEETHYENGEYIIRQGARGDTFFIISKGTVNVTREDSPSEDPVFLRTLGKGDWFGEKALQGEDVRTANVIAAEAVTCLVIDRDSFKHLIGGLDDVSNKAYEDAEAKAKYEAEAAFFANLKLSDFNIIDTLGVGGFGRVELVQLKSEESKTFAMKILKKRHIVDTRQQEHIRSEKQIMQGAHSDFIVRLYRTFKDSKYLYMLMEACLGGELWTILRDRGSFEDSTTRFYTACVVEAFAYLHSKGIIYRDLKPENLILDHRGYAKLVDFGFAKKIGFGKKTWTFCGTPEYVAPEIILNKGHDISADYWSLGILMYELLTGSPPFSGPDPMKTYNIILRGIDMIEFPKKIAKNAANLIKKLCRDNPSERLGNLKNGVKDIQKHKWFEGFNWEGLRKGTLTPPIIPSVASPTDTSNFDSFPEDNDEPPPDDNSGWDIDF

[15] = target: T5, cGMP-dependent protein kinase 1 (Homo sapiens); conditions: at 1 µM
[16] = target: T6, cGMP-dependent protein kinase 2 (Homo sapiens) (UniProt Q13237); conditions: at 0.1 µM
T6 sequence (whole entry): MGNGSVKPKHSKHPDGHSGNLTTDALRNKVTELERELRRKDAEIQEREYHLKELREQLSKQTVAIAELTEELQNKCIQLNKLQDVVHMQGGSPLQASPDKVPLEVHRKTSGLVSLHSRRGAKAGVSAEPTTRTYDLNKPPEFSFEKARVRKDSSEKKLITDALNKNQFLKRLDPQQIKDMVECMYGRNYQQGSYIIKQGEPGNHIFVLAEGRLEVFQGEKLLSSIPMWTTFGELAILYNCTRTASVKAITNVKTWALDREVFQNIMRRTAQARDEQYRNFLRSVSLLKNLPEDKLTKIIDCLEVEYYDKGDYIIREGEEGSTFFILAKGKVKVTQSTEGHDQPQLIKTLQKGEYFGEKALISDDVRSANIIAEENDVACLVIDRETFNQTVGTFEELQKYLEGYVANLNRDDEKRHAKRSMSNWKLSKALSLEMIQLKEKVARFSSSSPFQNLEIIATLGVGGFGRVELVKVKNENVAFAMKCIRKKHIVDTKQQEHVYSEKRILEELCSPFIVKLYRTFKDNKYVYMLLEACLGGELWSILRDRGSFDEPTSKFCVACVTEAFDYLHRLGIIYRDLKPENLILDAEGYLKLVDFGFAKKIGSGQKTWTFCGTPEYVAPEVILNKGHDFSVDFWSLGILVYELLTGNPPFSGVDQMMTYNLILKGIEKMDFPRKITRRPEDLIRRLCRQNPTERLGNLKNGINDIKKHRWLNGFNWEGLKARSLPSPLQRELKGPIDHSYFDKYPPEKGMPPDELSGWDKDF

[17] = target: T6, cGMP-dependent protein kinase 2 (Homo sapiens); conditions: at 1 µM
[18] = target: T7, cAMP-dependent protein kinase catalytic subunit PRKX (Homo sapiens) (UniProt P51817); conditions: at 0.1 µM
T7 sequence (whole entry): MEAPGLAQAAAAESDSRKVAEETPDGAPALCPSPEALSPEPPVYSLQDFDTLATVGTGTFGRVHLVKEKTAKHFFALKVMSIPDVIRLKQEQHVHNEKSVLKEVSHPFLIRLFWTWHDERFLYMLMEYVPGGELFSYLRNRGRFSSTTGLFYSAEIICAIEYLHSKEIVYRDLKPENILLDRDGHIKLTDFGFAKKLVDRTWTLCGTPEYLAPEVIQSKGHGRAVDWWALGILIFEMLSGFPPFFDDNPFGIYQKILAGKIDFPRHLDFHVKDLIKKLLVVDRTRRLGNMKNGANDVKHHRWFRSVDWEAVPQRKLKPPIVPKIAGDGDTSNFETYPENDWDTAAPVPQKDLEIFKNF

[19] = target: T7, cAMP-dependent protein kinase catalytic subunit PRKX (Homo sapiens); conditions: at 1 µM
[20] = target: Rho-associated protein kinase 1 (Homo sapiens) (UniProt Q13464); conditions: at 0.1 µM;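 also: values are mean percent inhibition of ROCK1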
Rho-associated protein kinase 1 (Homo sapiens), sequence (Q13464 2-1354 limits assumed): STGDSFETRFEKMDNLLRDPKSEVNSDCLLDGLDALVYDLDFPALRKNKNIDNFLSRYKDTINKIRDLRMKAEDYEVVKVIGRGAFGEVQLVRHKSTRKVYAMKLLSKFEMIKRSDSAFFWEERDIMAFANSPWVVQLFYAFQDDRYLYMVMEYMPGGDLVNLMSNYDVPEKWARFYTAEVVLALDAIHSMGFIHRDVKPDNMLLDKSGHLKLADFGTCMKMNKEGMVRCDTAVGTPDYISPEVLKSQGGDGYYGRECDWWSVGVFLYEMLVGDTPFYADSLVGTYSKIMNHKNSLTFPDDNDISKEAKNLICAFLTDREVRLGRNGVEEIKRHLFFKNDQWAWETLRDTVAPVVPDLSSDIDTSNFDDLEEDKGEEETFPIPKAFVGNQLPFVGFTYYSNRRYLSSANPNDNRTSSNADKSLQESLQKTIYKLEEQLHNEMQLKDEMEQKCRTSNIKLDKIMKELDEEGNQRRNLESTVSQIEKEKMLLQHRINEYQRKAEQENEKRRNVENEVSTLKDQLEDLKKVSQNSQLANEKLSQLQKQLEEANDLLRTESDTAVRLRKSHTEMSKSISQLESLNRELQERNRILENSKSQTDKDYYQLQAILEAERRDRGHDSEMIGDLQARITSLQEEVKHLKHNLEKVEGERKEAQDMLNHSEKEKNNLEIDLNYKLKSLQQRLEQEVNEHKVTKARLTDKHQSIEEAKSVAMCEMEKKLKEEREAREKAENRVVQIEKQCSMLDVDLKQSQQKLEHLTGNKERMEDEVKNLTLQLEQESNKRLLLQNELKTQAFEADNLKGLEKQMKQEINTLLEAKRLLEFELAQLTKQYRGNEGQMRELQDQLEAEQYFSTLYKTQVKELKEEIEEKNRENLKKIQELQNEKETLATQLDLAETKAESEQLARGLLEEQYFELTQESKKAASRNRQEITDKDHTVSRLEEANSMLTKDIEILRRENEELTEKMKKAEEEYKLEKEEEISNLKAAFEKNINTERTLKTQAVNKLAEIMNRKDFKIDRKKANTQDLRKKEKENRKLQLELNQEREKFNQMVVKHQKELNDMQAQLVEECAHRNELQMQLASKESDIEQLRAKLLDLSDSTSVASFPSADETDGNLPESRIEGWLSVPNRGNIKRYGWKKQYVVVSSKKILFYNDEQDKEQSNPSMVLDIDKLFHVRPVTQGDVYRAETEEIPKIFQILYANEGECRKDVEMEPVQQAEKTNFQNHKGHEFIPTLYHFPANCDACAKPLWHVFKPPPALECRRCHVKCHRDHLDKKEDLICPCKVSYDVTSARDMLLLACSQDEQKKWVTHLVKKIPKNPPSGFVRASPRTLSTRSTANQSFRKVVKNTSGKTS

Protein kinase C beta type (Homo sapiens), sequence (P05771 2-671 limits assumed): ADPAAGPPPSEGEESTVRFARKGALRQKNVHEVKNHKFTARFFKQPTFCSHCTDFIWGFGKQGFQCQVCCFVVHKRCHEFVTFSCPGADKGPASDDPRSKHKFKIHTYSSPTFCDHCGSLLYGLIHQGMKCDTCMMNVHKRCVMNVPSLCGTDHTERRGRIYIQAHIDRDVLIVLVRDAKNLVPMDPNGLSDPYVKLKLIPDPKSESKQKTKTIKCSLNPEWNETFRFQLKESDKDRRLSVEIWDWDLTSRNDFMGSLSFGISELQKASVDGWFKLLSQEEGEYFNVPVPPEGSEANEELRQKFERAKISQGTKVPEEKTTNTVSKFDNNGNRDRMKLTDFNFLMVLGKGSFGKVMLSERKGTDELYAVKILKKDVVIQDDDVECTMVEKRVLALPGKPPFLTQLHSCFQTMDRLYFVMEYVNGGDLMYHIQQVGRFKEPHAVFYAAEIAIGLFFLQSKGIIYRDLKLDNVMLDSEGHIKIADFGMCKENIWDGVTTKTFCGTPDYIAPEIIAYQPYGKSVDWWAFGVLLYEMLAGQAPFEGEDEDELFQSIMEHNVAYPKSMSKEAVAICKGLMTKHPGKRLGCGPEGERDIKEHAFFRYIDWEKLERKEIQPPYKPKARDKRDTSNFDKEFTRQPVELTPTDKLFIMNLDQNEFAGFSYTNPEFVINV
Protein kinase C theta type (Homo sapiens), sequence (Q04759 whole entry, looked up): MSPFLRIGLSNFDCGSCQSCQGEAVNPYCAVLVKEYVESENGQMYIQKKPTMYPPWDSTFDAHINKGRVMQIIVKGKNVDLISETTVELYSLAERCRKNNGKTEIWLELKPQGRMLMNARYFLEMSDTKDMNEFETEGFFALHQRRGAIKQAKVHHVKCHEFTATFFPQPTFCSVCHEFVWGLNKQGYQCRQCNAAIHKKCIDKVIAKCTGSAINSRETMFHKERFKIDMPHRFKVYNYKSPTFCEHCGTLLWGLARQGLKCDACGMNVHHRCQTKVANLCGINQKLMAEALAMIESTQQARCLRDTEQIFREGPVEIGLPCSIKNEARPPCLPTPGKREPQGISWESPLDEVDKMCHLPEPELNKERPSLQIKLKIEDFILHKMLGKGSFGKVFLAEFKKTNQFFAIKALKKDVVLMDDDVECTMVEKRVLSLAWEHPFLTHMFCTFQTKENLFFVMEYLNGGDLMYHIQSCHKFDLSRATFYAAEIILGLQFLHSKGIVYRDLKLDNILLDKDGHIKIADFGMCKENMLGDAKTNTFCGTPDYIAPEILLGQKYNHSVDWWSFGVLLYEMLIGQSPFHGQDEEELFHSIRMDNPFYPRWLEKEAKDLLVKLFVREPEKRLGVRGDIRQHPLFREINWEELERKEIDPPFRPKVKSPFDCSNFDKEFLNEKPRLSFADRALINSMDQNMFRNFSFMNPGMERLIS

| Structure (SMILES) | inhibition [1] | inhibition [2] | inhibition [3] | inhibition [4] | inhibition [5] | inhibition [6] | inhibition [7] | inhibition [8] | inhibition [9] | inhibition [10] | inhibition [11] | inhibition [12] | inhibition [13] | inhibition [14] | inhibition [15] | inhibition [16] | inhibition [17] | inhibition [18] | inhibition [19] | inhibition [20] |
| --- | --- | --- | --- | --- | --- | --- | --- | --- | --- | --- | --- | --- | --- | --- | --- | --- | --- | --- | --- | --- |
| C[C@@H](Oc1cc(-n2cnc3ccc(OC[C@@H](O)CO)cc32)sc1C(N)=O)c1ccccc1Cl | -0.26% | -0.24% | 1.09% | -0.9% | 0.85% | -1.05% | 2.03% | -1.17% | 0.36% | 0.81% | 1.51% | -1.65% | 0.06% | -2.27% | -0.2% | -0.02% | -0.19% | -1.09% | -8.23% | 0.14% |
| COc1cccc(-n2nc(C)c3c(N/N=C(\C)c4ccncc4)ncnc32)c1 | -0.03% | -1.18% | -0.8% | -0.03% | -0.11% | 0.75% | 0.46% | 0.01% | 0.3% | 0.82% | -1.17% | -0.64% | 0.59% | 0.03% | 0.55% | 0.35% | -0.19% | -0.2% | -1.17% | -1.53% |
| Nc1nccc(C#Cc2cncnc2Nc2ccc(OCc3cccc(F)c3)c(Cl)c2)n1 | 4.21% | 1.86% | 3.2% | 2.44% | 1.22% | 0.73% | 1.49% | 3.68% | 6.75% | 4.56% | 5.62% | 5.15% | 5.74% | 2.37% | 5.43% | 1.99% | 7.43% | 0.49% | -0.22% | 0.91% |
